Assay: viability profiling in RPMI8226 myeloma cells – cell-based, resazurin fluorescence, basal, 24 h, PK04 Diversity Set, profiling panel (AID 1180);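 also: RPMI8826 multiple myeloma cell line at 5000 cells per well; test concentration not given here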
Settings: higher = more signal
For `NC(=O)N1C(=O)C2C(C1=O)C1C=C(CCCO)C2C(C2CC2)N1Cc1sc2ccccc2c1Cl` (stereo not given), the z-score was 0.555. With `CCOC(=O)C1=CCC(c2cc3ccccc3[nH]2)N(CCN2CC(C(=O)OCC)=CCC2c2cc3ccccc3[nH]2)C1` (stereo not given) the z-score was -0.458. Compound `COCC(=C=CC[C@H](O)c1ccccc1OCCO)C[C@H](O)COCc1ccccc1` has a z-score of 0.623. Compound `COc1ccc([Si](C)(C)[C@@H]2[C@@H](CC(=O)N3CCC[C@H]3CO)O[C@]3(C(=O)N(Cc4ccc(N5CCOC5=O)cc4)c4ccccc43)[C@H]2C)cc1` has a z-score of -2.98. Compound `C=C(CCCC)C(=O)CC[C@H](OC(=O)c1ccccc1-c1ccccc1C(=O)O)c1ccc(OCCO)cc1` has a z-score of 0.147. For `COC(=O)[C@@]1(Cc2ccc(F)cc2)[C@H]2c3cc(C(=O)N4CCCC4)n(Cc4ccccn4)c3C[C@H]2CN1C(=O)c1ccccc1`, the z-score was -2.45. With `O=C1NC(=O)C2C1C=CC(C(O)c1ccc([N+](=O)[O-])cc1)N2Nc1ccccn1` (stereo not given) the z-score was -0.723. `CCCC#C[Si](O[C@H](CC)c1cn(Cc2ccccc2)nn1)(C(C)C)C(C)C` showed a z-score of -0.754. With `COCCCNC(=O)[C@@]1(CCC(=O)OC(C)(C)C)COC(c2ccc(OCCCO)cc2)=N1` the z-score was 0.928. `C=C(CCCC)/C(=C/C[C@H](OC(C)=O)c1cccc(OCCO)c1)c1cnc2ccccc2c1` showed a z-score of 0.814. Compound `CN(C)C(=O)[C@]1(Cc2ccccc2)N=C(c2ccc(OCCCO)cc2)O[C@@H]1c1ccccc1CN=[N+]=[N-]` has a z-score of 0.431. Compound `Cc1ccc(S[C@]2(C(=O)NCc3ccccc3)CC(=O)N(Cc3ccccc3C(F)(F)F)[C@@H]2c2ccc(CO)cc2)cc1` has a z-score of -0.307. For `CCCN1C(=O)[C@]2(CCC(=O)OC(C)(C)C)N=C(c3ccc(OCCCO)cc3)O[C@@H]2c2ccccc21`, the z-score was -2.7. In the case of `C[N+](C)(C)CCCC[C@@H]1NC(=O)[C@H]2C[C@@H](C(=O)NCCCCCNC(=O)CS)[C@@H](c3cccc(OCCO)c3)N2C1=O`, the z-score is reported as 0.401. Work on `CO[C@H]1O[C@H](CO)[C@@H](OC(=O)Nc2ccccc2-c2ccccc2)[C@H](OC(=O)Nc2ccccc2)[C@H]1OC(=O)Nc1ccccc1` yielded a z-score of -2.06. Compound `CC(C)=C1C(=O)C(c2ccccc2)=C2CN3C(=O)N(CCc4ccccc4)C(=O)[C@]3(C)[C@H]21` has a z-score of -1.52. `C[C@]1(C(=O)O)c2ccccc2C(=O)N(Cc2cc(F)cc(C(F)(F)F)c2)[C@H]1c1ccc(CO)cc1` gave a z-score of 1.4. `CN(C)CCCNC(=O)[C@@]1(Cc2ccccc2I)c2ccccc2C(=O)N(C2CCCCC2)[C@H]1c1ccc(CO)cc1` gave a z-score of -6.58. In the case of `C#CCN1[C@@H](Cc2ccccc2)C(=O)O[C@H](Cc2ccccc2)[C@@H]1/C=C/C1CC1`, the z-score is reported as 1.62. `CCCc1cc2c(n1CCc1ccc(Cl)cc1)C(C)C1CN(C(=O)c3ccccc3)C(C)(C(=O)OC)C21` (stereo not given) showed a z-score of -1.98. In the case of `CN1C(=O)[C@@H]2[C@@H](CC(COc3ccccc3)=C3[C@@H](CCc4ccccc4)OB(O)C[C@@H]32)C1=O`, the z-score is reported as -0.861. Compound `CC(C)(C)OC(=O)CC[C@]1(C(=O)NCC(O)CO)N=C(c2ccc(OCCCO)cc2)O[C@H]1c1ccccc1N=[N+]=[N-]` (stereo not given in full) has a z-score of -0.288. `COc1ccc([Si](C)(C)[C@H]2[C@H](CC(=O)N3CCC[C@H]3CO)O[C@@]3(C(=O)N(Cc4ccc(N5CCCCC5=O)cc4)c4ccccc43)[C@@H]2C)cc1` showed a z-score of -0.171. Work on `C=CCOC(=O)[C@H]1[C@@H]2C(=O)O[C@@H](c3ccccc3)[C@@H](c3ccccc3)N2[C@@H](c2ccc(OCCOC(=O)[C@@H]3C[C@@H]4C(=O)N[C@@H](CCCC[N+](C)(C)C)C(=O)N4[C@@H]3c3ccc(O)cc3)cc2)[C@]12C(=O)Nc1ccc(I)cc12` yielded a z-score of -0.854. For `O=C(NCc1ccc(F)cc1)[C@H]1C[C@H]2C(=O)N3CCC[C@H]3C(=O)N2[C@H]1c1ccc(O)cc1`, the z-score was 0.379.

Reference: PubChem BioAssay
